Assay outcomes from PubChem.
Autofluor counter – counter-screen for toxin protease inhibitors: compound fluorescence | compound autofluorescence counterscreen, microsphere flow cytometry; stronger effect = higher value | fluorescence intensity (test concentration not listed) | 360,000 tested, 3.1% active | AID 624483; in the data active means fluorescence intensity above about 16000; inconclusive means no clear call, values can overlap the other calls
BoNT-A LC inh2 – BoNT/A light chain protease inhibitors, primary screen, biochemical, flow cytometry, MLPCN library | 360,000 tested, 0.17% active | Botulinum neurotoxin type A light chain protease (Clostridium botulinum A str. ATCC 3502) | multiplex microsphere protease substrate cleavage | inhibition, % at 10 µM | AID 588499, 2011; further: plate controls were buffer without enzyme for full effect and enzyme alone for no effect
BoNT-F LC inh – BoNT/F light chain protease inhibitors, primary screen, biochemical, flow cytometry, MLPCN library | Botulinum neurotoxin type F light chain protease (Clostridium botulinum) | Multiplex microsphere protease cleavage assay | inhibition, % at 10 µM | 360,000 tested, 0.22% active | AID 588497, 2011; in the data active means inhibition above about 35%, passing the limit was not always enough; inconclusive means no clear call, values can overlap the other calls; further: plate controls were buffer without enzyme for full effect and enzyme alone for no effect
Anthrax LF inh2 – Bacillus anthracis LF protease inhibitors, primary screen, biochemical, multiplex microsphere, MLPCN library. inhibition, % at 10 µM. 360,000 tested, 0.12% active. multiplex microsphere protease cleavage assay. Lethal factor (Bacillus anthracis), P15917; further: plate controls were buffer without enzyme for full effect and enzyme alone for no effect
Target sequence (P15917 whole entry, looked up): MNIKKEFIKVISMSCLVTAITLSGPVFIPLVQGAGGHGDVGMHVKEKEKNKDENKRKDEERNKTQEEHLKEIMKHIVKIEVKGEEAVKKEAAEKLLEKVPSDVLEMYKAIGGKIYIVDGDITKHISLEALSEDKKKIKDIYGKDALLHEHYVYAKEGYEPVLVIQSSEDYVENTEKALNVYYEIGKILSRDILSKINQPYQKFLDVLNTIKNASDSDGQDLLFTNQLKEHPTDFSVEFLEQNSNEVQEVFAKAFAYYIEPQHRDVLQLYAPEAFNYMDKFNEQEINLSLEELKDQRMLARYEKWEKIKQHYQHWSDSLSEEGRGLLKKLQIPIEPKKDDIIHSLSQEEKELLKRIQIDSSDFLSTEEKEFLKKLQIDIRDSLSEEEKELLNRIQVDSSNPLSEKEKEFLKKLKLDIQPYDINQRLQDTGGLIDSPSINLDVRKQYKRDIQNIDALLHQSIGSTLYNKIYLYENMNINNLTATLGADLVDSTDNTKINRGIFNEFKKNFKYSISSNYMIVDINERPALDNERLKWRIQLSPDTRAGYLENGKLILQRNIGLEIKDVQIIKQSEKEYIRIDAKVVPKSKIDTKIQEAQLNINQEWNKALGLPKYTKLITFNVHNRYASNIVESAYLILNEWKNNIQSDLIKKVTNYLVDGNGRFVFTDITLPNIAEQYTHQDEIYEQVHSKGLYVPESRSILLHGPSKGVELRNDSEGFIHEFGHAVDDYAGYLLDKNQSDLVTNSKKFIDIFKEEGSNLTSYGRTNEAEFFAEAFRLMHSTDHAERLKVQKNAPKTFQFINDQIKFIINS
BJeLR viability – MLPCN primary cell-based screen for lethality selective to Ras in HRASV12 cells. BJeLR (HRASV12) viability, CellTiter-Glo ATP luminescence, 48 h. inhibition, % (concentration not given with the values). 300,000 tested, 0.17% active; in the data active means inhibition above about 50%; inconclusive means no clear call, values can overlap the other calls
* marks the source's active call; other numbers are inactive results; u = inconclusive; x = no result shown. In the library only some 3.5% were active in any assay of this set; here they are far more common. Unless noted, no stated cut-off is given here; in the data, active means inhibition above about 30%; inconclusive means no clear call, values can overlap the other calls; inactive means below that.

SMILES	Autofluor counter	BoNT-A LC inh2	BoNT-F LC inh	Anthrax LF inh2	BJeLR viability
COC(=O)[C@H](CCSC)NC(=O)NCc1ccccc1F	22106*	1	-2	1	-5
COc1cccc(N2CCN(c3c4c(nc5ncnn35)CCC4)CC2)c1	22408*	4	3	0	27
Cc1cc(N(CN2CCCC2=O)C(=O)c2ccc(OC(C)C)cc2)no1	4922	-6	-24	-6	2
Cc1ccc(SCC(=O)n2nc(C)cc2C)cc1	2330	-1	1	-2	9
O=C(c1ccc(Cl)s1)N1CCCC1	24368*	-4	-5	-1	-15
COc1ccc(CNC2CCCCC2C)c(OC)c1 (stereo not drawn)	22181*	3	2	-1	x
COC(=O)[C@H](C)NC(=O)NC(C)CCc1ccccc1 (stereo partly drawn)	21607*	2	2	1	7
COc1cc(OC)c(N(C)C(=O)c2cc3c(s2)-c2ccccc2S(=O)(=O)C3)cc1Cl	6207	0	-2	-3	12
Cn1c2ccc(F)cc2c2ncn(Cc3ccco3)c(=O)c21	23973*	-2	-7	-2	2
CC(C)Cc1nnc(NC(=O)c2cc(-c3ccccc3)nc3ccccc23)s1	16445*	-1	-2	-1	1
CC(C)c1ccc(C2CC(=O)N3CN(Cc4ccco4)CSC3=C2C#N)cc1 (stereo not drawn)	u	u	u	u	3
CS(=O)(=O)N(CC(=O)N1CCN(c2ccc(F)cc2)CC1)c1ccc(F)c(Cl)c1	24225*	u	-4	-4	-2
COc1ccc(C2=NOC(C(=O)NC(C)C)C2)cc1 (stereo not drawn)	12116	-1	-13	2	-9
CN(Cc1ccccc1)Cc1nc2c(c(=O)n(C)c(=O)n2C)n1Cc1ccc(F)cc1	23112*	0	0	-2	5
Cc1ccc(C(=O)N2CCN(c3ccc(NC(=S)NC(=O)Cc4ccccc4)cc3)CC2)cc1	22933*	1	-4	-3	0
CCOC(=O)c1c(NC(=S)Nc2ccccc2)sc2c1CCCCC2	10509	2	-5	2	3
COc1ccc(N2CCN(/C(=N\S(=O)(=O)c3ccc(C)cc3)Nc3nc(C)cc(C)n3)CC2)cc1	19034*	2	0	-3	-1
Cc1ccc2cc(CN(CC3CCCO3)S(=O)(=O)c3ccccc3)c3nnnn3c2c1 (stereo not drawn)	17821*	10	10	-6	-3
COc1ccc(CNC(=O)[C@H](CCSC)NC(=O)N2CCn3c2nc2ccccc23)cc1	5678	2	2	-1	-9
CC(=O)Nc1ccc(S(=O)(=O)NC2(C(F)(F)F)NC(=O)N(C3CCCCC3)C2=O)cc1 (stereo not drawn)	23390*	u	0	-5	-3
O=C(Cc1nnc(NC(=O)c2ccccc2)s1)N/N=C\c1ccc(O)c(O)c1	3024	1	u	15	-13
Cn1c(=O)cc(SCC(=O)NCCN2CCN(c3ccccc3F)CC2)c2cc(Cl)ccc21	22129*	u	2	2	3
CC1([N+](=O)[O-])COP(=O)(Nc2cccc(Br)c2)OC1 (stereo not drawn)	16672*	2	25	1	x
O=C(CN1C(=O)C(=O)c2ccccc21)c1ccccc1	2901	3	5	18	-12
Cc1ccc(C2=N/C(=C/N3CCOCC3)C(=O)O2)cc1	3675	-1	-10	-2	0
SMILES	Autofluor counter	BoNT-A LC inh2	BoNT-F LC inh	Anthrax LF inh2	BJeLR viability
O=C(O)CCC(=O)NNC(=O)CCC1CCCCC1	2042	-1	1	2	1
CN(CC(=O)Nn1cnnc1)S(=O)(=O)c1ccc(Br)cc1	18838*	u	10	-10	-2
O=C(CC12CC3CC(CC(C3)C1)C2)NCc1ccccc1	3653	1	31	15	13
CCCCN(C)C(=O)c1ccc(Nc2nc(C(N)Cc3ccc(C(F)(F)F)cc3)cs2)nc1 (stereo not drawn)	3653	-1	-20	-6	x
O=C(Nc1cccc(Cl)c1)N1CCSc2cc(Cl)ccc21	19711*	1	3	-6	-1
CC(C)(C)OC(=O)N1C(=O)[C@](OC(=O)c2ccccc2)(c2ccc(F)cc2)c2ccccc21	5463	0	3	5	x
CC(C)OCCCNC(=O)c1ccncc1	18964*	2	3	2	1
CCCCN(C)c1c(C)nc2ccc(C(=O)Nc3ccc(OC)c(OC)c3)cn12	2803	0	-2	-2	x
